Measurements as given in PubChem BioAssay AID896 (National Center for Advancing Translational Sciences (NCATS), 2007).
The other results are listed elsewhere or left out. Records with an inconclusive call do not appear.

Experiment: Confirmation Concentration-Response Assay for Allosteric/Competitive Inhibitors of Caspase-1
Conditions: purified caspase-1, fluorogenic substrate cleavage; compound fluorescence baseline read; at 57.5 µM
From the text: NIH Molecular Libraries Screening Centers Network [MLSCN]
NIH Chemical Genomics Center [NCGC]
PI Name: Dr. James Wells,
Dr. Enrique Perez-Paya, Dr.Janice Williams, Dr. Dennis Wolan, a person
The caspases (Cysteine Aspartyl Protease) comprise a related family of 14 dimeric proteases that are critical mediators of apoptosis (programmed cell death) and inflammation. The caspases represent an important class of drug targets for stroke, ischemia, cancer and inflammatory diseases. […] One goal of this project was to identify compounds that act as allosteric inhibitors via stabilizing the procaspase form of the enzyme. […]
The biochemical assay was configured using purified caspase 1 at a high enzyme concentration to promote formation of the homodimers and thus facilitate the identification of allosteric inhibitors. […] After initiation of the assay with substrate the plates were rapidly read using an automated robotic system (Kalypsys, Inc.) to maintain consistent timing. […] Product formation was also measured after 1 hour. […]
Caspase 1 was prepared in buffer (50 mM HEPES pH 7.5, 50 mM KCl, 200 mM NaCl, 10 mM DTT, 0.1% CHAPS) at a concentration of 66.6 nM and 3 uL was dispensed to all wells using black solid Kalypsys 1536-well plates. […] The plates were then exposed using 405 nm excitation/520 nm emission filters for 4 sec and read at 20 sec intervals for 3 min. […]

**Q.** For `Cc1nc2c(C(=O)NCc3ccc4c(c3)OCO4)c[nH]n2c(=O)c1Cc1ccccc1F`, which baseline fluorescence is on record?
**A.** -1.24%
